# Screening results as filed in PubChem.
# In the library only some 11% were active in any assay of this set; here they are far more common.
# AmpC no deterg: AmpC beta-lactamase inhibition without detergent; AmpC nitrocefin hydrolysis, absorbance 480 nm, 0.0001% Triton; Potency, µM (top dose mostly 57.1 µM), inactives show top-dose activity change, negative = inhibition, actives largely listed as inhibitors; actives 0.52% (n = 330,000); AID 485341;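 note: plate controls were no compound for no effect and no enzyme for full effect; nearly all actives have a fitted effect of over 20% in size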
# Target sequence (P00811 whole entry, looked up): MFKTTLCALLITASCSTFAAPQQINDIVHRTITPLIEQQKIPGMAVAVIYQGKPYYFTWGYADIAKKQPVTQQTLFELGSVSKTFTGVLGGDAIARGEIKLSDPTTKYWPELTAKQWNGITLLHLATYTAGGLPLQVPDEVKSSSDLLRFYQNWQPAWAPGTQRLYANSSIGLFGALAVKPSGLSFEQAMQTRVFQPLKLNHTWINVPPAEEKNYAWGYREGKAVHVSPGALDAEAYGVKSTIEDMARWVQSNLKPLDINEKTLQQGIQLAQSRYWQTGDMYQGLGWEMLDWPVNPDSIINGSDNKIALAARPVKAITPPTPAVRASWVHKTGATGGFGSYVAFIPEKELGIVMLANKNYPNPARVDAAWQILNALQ
#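 AmpC (5.3 nM in the dispensed reagent) in 20 mM phosphate pH 7.0 with 0.01% (detergent screen) or 0.0001% Triton X-100 was preincubated with compounds for 15 min at room temperature. Nitrocefin was then added from an 800 uM solution, and hydrolysis was followed at 480 nm.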
# AMA1-RON2 inh: AMA1-RON2 (P. falciparum) interaction inhibition; AlphaScreen AMA1-biotinylated RON2 peptide binding; AID 720542; Potency, µM (series often up to 58.2 µM), for the others: at the top dose activity change, negative = inhibition, most hits filed as inhibitors; actives 0.2% (n = 360,000);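 note: 0% = vehicle wells and -100% = peptide control; nearly all actives have a fitted effect of over 45% in size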
#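 AMA1 (3D7) with his tag at 25 nM final met compounds first, then biotinylated RON2 peptide at 25 nM; detection used donor plus acceptor beads, 10 µg/mL apiece, read by AlphaScreen after 30 min at room temperature.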
# AmpC inh detg: inhibitors of E. coli AmpC beta-lactamase with detergent; AID 485294; actives 0.041% (n = 370,000); Potency, µM (series often up to 114 µM), without a hit: at the top dose activity change, negative = inhibition, usual class: inhibitors; AmpC hydrolysis of nitrocefin, absorbance 480 nm, 0.01% Triton;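 note: 0% = no-compound wells and -100% = no-enzyme wells; nearly all actives have a fitted effect of over 25% in size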
#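 AmpC (5.3 nM in the dispensed reagent) in 20 mM phosphate pH 7.0 with 0.01% (detergent screen) or 0.0001% Triton X-100 was preincubated with compounds for 15 min at room temperature. Nitrocefin was then added from an 800 uM solution, and hydrolysis was followed at 480 nm.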
# Pf growth 48h: inhibits P. falciparum growth in the first generation, 48 h; AID 504832; P. falciparum luciferase growth in erythrocytes, 48 h; actives 5.9% (n = 310,000); Potency, µM (titrated, usually from 28.7 µM), without a hit: at the top dose activity change, negative = inhibition, most hits filed as inhibitors
#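 Luciferase-expressing parasites in RBCs, 2% Hct / 0.1% parasitemia final; RPMI 1640 + 0.5% Albumax; 37 C, 5% CO2, one generation; luminescence read-out, lower signal = inhibition.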
# Pf growth 96h: P. falciparum growth inhibition at 96 hour, primary screen for plastid delayed-death inhibitors; P. falciparum luciferase reporter growth, 96 h; Potency, µM (highest dose often 28.7 µM), without a hit: at the top dose activity change, negative = inhibition, usual class: inhibitors; actives 6.9% (n = 320,000); AID 504834
#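 Erythrocytes infected with luciferase-expressing P. falciparum were dispensed at 2% hematocrit and 0.05% parasitemia (final), then incubated with compounds 96 hours at 37 C in 5% CO2. Luminescence after detection reagent addition reported growth.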
# HCV inhibitor: HCV inhibition; actives 3.4% (n = 340,000); AID 651820; Huh7.5.1 HCVcc-Cre infection, luciferase reporter, 44 h; Potency, µM (titrated, usually from 41.8 µM), for the others: at the top dose activity change, negative = inhibition, usual class: inhibitors
#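 Antiviral activity was scored by luciferase reporter output from cells infected with HCVcc-Cre (~0.5 moi) in presence of compound, 44 h infection period, cells seeded 1,000/well 4 h prior.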
# The depositor's hits bear a star; ? = inconclusive; . = no result given; [ ] = another dose, or the depositor's remark. Calls come from the whole dose curve; as a rule, active = well fitted curve in the direction sought with a large enough effect; inconclusive = small, poorly fitted or top-dose-only effect, or another doubt; inactive = no such curve, though single readings can be large; an effect the other way counts as inactive or inconclusive. Unless noted, % is set by controls: 0 for no effect and ±100 for the full control effect; potency is the fitted concentration of half-maximal effect.
SMILES,AmpC no deterg,AMA1-RON2 inh,AmpC inh detg,Pf growth 48h,Pf growth 96h,HCV inhibitor
COc1cc2c(cc1OC)CN(C(=O)/C=C/c1cc(OC)c(OC)c(OC)c1)CC2,76%,-19%,-6%,2.6µM*,4.7µM*,?
Cc1ccc(C)c(OCCC(=O)Nc2ccc(S(=O)(=O)N3CCCC3)cc2)c1,-29%,-6%,5%,?,9.3µM*,8.9µM*
Cn1cc(CN2CCC(C(=O)Nc3ccc(Oc4ccccc4F)cc3)CC2)cn1,27%,0%,4%,-15%,?,11µM*
O=C(CSc1cn(Cc2ccccc2)c2ccccc12)NCc1ccc(F)cc1,-4%,-3%,4%,?,9.3µM*,2%[8.37 µM]
CN(Cc1ccc(OCC(O)CN2CCCCC2)cc1)Cc1ccnc2ccccc12 (stereo unspecified),77%,0%,1%,12µM*,3%,5.6µM*
CCc1ccc(-c2cc(C)no2)cc1S(=O)(=O)N1CCOc2ccccc21,-1%,21%,0%,8.3µM*,?,11µM*
CCc1nnc(NC(=O)CSc2nnc(CSc3nc(C)cc(C)n3)n2C)s1,-18%,1%,1%,9%,?,-9%
Cc1ccc(S(=O)(=O)N(C)C)cc1NC(=O)c1cncc(Br)c1,-21%,-13%,-16%,13µM*,13µM*,?
Cc1cc(=O)n2nc(N(C)CC(=O)NCc3cccc(Br)c3)sc2n1,.,.,19%,.,.,.
COc1cc(-c2nnc3sc(Cc4ccccc4)nn23)cc(OC)c1OC,54%,12%,0%,?,6.6µM*,-25%
N#CCCN1CCN(C2=NC(=O)C(=C3CCCCC3)S2)CC1,13%,-10%,8%,0%,2.6µM*,15%
Cc1ccc(C(=O)CSc2nnc(CNc3ccc(C)cc3C)n2Cc2ccco2)cc1,-20%,?,3%,?,4%,?
CC(=O)n1cc([C@@H]2C=C(C(=O)O)O[C@H](OCc3ccc(CO)cc3)C2)c2ccccc21,-13%,-5%,-2%,16%,22%,10%
Cc1ccccc1OCC(=O)Nc1ccccc1-c1ccccc1NC(=O)COc1ccccc1C,-49%,-1%,-10%,8.3µM*,9.3µM*,?
CCOc1ccccc1NC(=O)Cn1c(=O)n(-c2ccc(C)cc2)c(=O)c2c1cnn2C,.,.,8%,.,.,.
Cc1cccc(N2C(=O)C(CC(=O)Nc3ccc(F)cc3)N(C3CCCC3)C2=O)c1 (stereo unspecified),.,.,8%,.,.,.
CN1CCN(S(=O)(=O)c2ccc(Cl)cc2)CC1,-10%,22%,?,-20%,1.9µM*,14%
COc1cccc(NC(=O)CN(C)C(C)C(=O)Nc2ccc(S(=O)(=O)N3CCCC3)cc2)c1 (stereo unspecified),14%,24%,-2%,9.3µM*,4.7µM*,-12%
CCOC(=O)c1c(CN(CC)CC)oc2cc(Br)c(O)cc12,-17%,0%,-3%,.,?,10µM*
Cc1oc(-c2cccc(Cl)c2)nc1CN1CCCC(C(=O)NCCCN2CCOCC2)C1 (stereo unspecified),207%,-4%,?,12µM*,67%,?
Clc1ccc(CCC(Cn2ccnc2)Sc2c(Cl)cccc2Cl)cc1 (stereo unspecified),9%,16%,?,1.5µM*,0.93µM*,?
COC1=CC(=O)C(O)=C(CCCCCCC/C=C/CCCCCCCC2=C(O)C(=O)C=C(OC)C2=O)C1=O,.,?,.,.,.,10%
Cc1ccc(Sc2ccc(N3CCCC(C(=O)Nc4ccc(F)c(Cl)c4)C3)nn2)cc1 (stereo unspecified),.,.,13%,.,.,.
COc1ccccc1N1CCN(C(=O)CN2C(=O)COc3ccc(S(=O)(=O)N4CCC(C)CC4)cc32)CC1,.,.,-2%,.,.,.
Cc1nc2ccc(S(=O)(=O)CCC(=O)Nc3ccc(Cl)cc3)cc2s1,.,.,5%,.,.,.
